According to PubChem BioAssay AID2717 (Broad Institute, 2010):
In all, about 300,000 compounds went through this assay and about 3,200 (1.1%) were called active. The sample as a whole holds a higher share of actives than the screen did. Values without a mark were called inactive. Rule as the data show it: active = inhibition above about 75%; inconclusive = no clear call, values can overlap the other calls; inactive = below that; tested in HMLE shEcad cells.

Assay: cancer stem cell viability inhibitors, primary screen, luminescence (AID 2717)
Details: cancer stem cell-like cells viability, at 7.5 µM, active compounds read high
In the case of `Cc1ccc(CC(=O)Nc2ccc(S(=O)(=O)N3CCOCC3)cc2)cc1C`, the inhibition is reported as 6.62%.
Compound `Cc1c(O)c(C)c2c(c1O)C(=O)C[C@@H](c1ccccc1)O2` has an inhibition of 1.32%.
In the case of `COC(=O)c1c(NC(=O)COc2ccc(Cl)cc2Cl)sc2c1CC(C)(C)NC2(C)C`, the inhibition is reported as 103% (active).
Compound `Cc1nn(-c2ccccc2)nc1C(=O)OCC(=O)N1CCCCC1C` (centres undefined) has an inhibition of 3.22%.
With `O=C(Cn1cnc2c(OCc3ccccc3)ncnc21)NCCCn1ccnc1` the inhibition was -10.9%.
Compound `Cc1ccc(NC(=O)C(C)Sc2nnc(C3CC3)n2C2CC2)cc1S(=O)(=O)N1CCOCC1` (centres undefined) has an inhibition of -10.2%.
With `COc1cc(C(=O)OCc2cc(=O)n3ccsc3n2)ccc1OC(C)C` the inhibition was -20.6%.
With `CNC(=S)N/N=C/c1cn(Cc2ccc(C)cc2)c2ccccc12` the inhibition was 109% (active).
`Cc1cccc(NC(=O)c2nc[nH]c2C(=O)NCC(=O)OCc2ccccc2)c1` showed an inhibition of -0.27%.
With `COc1ccccc1N1CCN(C(=O)CSc2nnc(-c3ccoc3C)o2)CC1` the inhibition was -0.373%.
With `CCCCCCCCCCOC(=O)Cn1c(COc2ccc(C)cc2)[n+](C)c2ccccc21` the inhibition was 124% (active).
`CCn1nccc1C(=O)Nc1ccc(Cl)c(Cl)c1` showed an inhibition of 6.24%.
With `COc1ccc(-c2csc3nc(-c4ccccc4F)oc(=O)c23)cc1OC` the inhibition was 98.7% (active).
Work on `Cc1nc2ccccc2nc1N/N=C/c1ccc(O)cc1O` yielded an inhibition of 63.2%.
Work on `COc1cccc(CNc2nc3nc4c(c(=O)n3[nH]2)CCC4)c1` yielded an inhibition of -11.3%.
Work on `CC(=O)N1CCN(CC(=O)Nc2ccc(SC(F)F)cc2)CC1` yielded an inhibition of 5.6%.
For `Cc1c(Cl)c([N+](=O)[O-])nn1Cc1ccc(C(=O)N/N=C\c2cc(Cl)ccc2O)o1`, the inhibition was 106% (active).
`Cc1ccc(C)c(S(=O)(=O)N2CCN(C(=O)Nc3ccccc3)CC2)c1` showed an inhibition of -18.4%.
With `O=C(Nc1ccn(Cc2ccccc2F)n1)c1ccc(COc2ccc(Cl)cc2Cl)o1` the inhibition was 80.3% (active).
`CC(C)(C)c1ccc(C(=O)NCCn2c(N)c(C#N)c3nc4ccccc4nc32)cc1` showed an inhibition of 35.6%.
With `CCCCCCSc1ccc(-c2nc3ccc(Cl)cn3c2NCc2ccccc2)cc1` the inhibition was 61.1%.
`COCC(=O)Nc1c(I)c(C(=O)NCC(O)CO)c(I)c(C(=O)N(C)CC(O)CO)c1I` (centres undefined) showed an inhibition of 10.5%.
Work on `O=C(CN1C(=O)NC2(CCCCCC2)C1=O)Nc1ccc([N+](=O)[O-])cc1` yielded an inhibition of -18.6%.
For `COc1ccc2c(c1OC)C(=O)OC2Nc1nc(-c2ccccc2)cs1` (centres undefined), the inhibition was 126% (active).
In the case of `O=C1C=C(c2ccnc3cc(Cl)ccc23)C[C@@H](c2ccc3c(c2)OCO3)C1`, the inhibition is reported as 6.37%.
For `Cc1ccc(C)c(NC(=O)CN(C)C(=O)COc2ccc3ccccc3c2)c1`, the inhibition was -11.2%.
For `COc1cccc(CNC(C)C(=O)Nc2ccc(S(=O)(=O)N3CCCC3)cc2)c1` (centres undefined), the inhibition was 10.7%.
`O=C(COC(=O)c1cc[n+]([O-])cc1)Nc1ccc(Cl)c(C(F)(F)F)c1` showed an inhibition of 13.8%.
Compound `C=CC[C@@H](CC(=O)N[C@@H](CO)Cc1ccccc1)C(=O)N[C@H](COC(=O)[C@H](CC=C)CC(=O)OC(C)(C)C)Cc1ccccc1` has an inhibition of -16.7%.
Work on `C=CC[C@@H](CC(=O)N[C@H](CO)Cc1ccccc1)C(=O)N[C@H](C)COC(=O)[C@@H](CC=C)Cc1ccc(F)cc1` yielded an inhibition of -14.7%.
For `O=C(/C=C/c1ccccc1[N+](=O)[O-])OCC(=O)N1CCCC1`, the inhibition was -16.9%.
For `O=C(O)c1ccc(NC(=O)c2ccc(COc3ccc(Cl)cc3)o2)cc1`, the inhibition was -2.6%.
Work on `Cc1csc(=O)n1CC(=O)Nc1ccc(S(C)(=O)=O)cc1` yielded an inhibition of -16.8%.
In the case of `Oc1ccccc1C1=NN(c2ccccc2)C(c2ccccc2)C1` (centres undefined), the inhibition is reported as 84.6% (active).
In the case of `CN1C(=O)[C@H]2[C@@H](/C=C/c3ccccc3)N3C(=O)CN(Cc4ccc(-c5ccccc5)cc4)C(=O)[C@@]3(C)[C@H]2C1=O`, the inhibition is reported as -4%.
In the case of `O=S(=O)([N-]c1nc2ccccc2nc1-[n+]1ccc(Cc2ccccc2)cc1)c1ccc(Br)s1`, the inhibition is reported as 98.5% (active).
`CN(CC(=O)Nc1ccc(OC(F)F)cc1)S(=O)(=O)/C=C/c1ccccc1` gave an inhibition of 7.09%.
Work on `O=C(COC(=O)c1c2c(nc3ccccc13)/C(=C\c1cccs1)CCC2)Nc1ccccc1Cl` yielded an inhibition of 73.5%.
`COc1ccccc1NC(=O)/C=C/C(=O)O` gave an inhibition of 0.627%.
For `COc1ccc(/C=C/C(=O)c2ccc(NS(=O)(=O)c3ccc(C)cc3)cc2)cc1O`, the inhibition was 99.8% (active).
For `CC(C)=CCCC1(C)C=Cc2c(ccc3c2[nH]c2cc(O)c(C)cc23)O1` (centres undefined), the inhibition was 101% (active).
`COCCCNC(=O)CC1C[C@H](C(=O)N2CCCCC2)[C@@]2(CCc3ccccc3)c3[nH]c4ccccc4c3CCN2C1=O` (some centres undefined) gave an inhibition of -19.5%.
Work on `O=C(CN1C(=O)NC2(CCOc3ccccc32)C1=O)Nc1cccc([N+](=O)[O-])c1` (centres undefined) yielded an inhibition of 0.94%.
In the case of `CCCc1cc(-c2nc(-c3ccc(C)cc3)cs2)ccn1`, the inhibition is reported as 101% (active).
For `COc1ccc(-c2nc3cnccn3c2NC(C)(C)CC(C)(C)C)cc1O`, the inhibition was 0.145%.
Compound `Cc1c(Cl)cnc(NC(=O)COC(=O)C2CCCC2)c1Cl` has an inhibition of -15.8%.
With `COCC(C)n1c(SCC(=O)NC2CCCCC2C)nc2ccccc2c1=O` (centres undefined) the inhibition was 4.54%.
In the case of `Cc1cc(NC(=O)CN2C(=O)NC(CC(C)C)C2=O)no1` (centres undefined), the inhibition is reported as -1.14%.
In the case of `CN(C)c1ccc(/C=C/C(=O)c2ccc(O)cc2)cc1[N+](=O)[O-]`, the inhibition is reported as 26.4%.
In the case of `Cc1cccc(C)c1Nc1nnc(SCC(=O)NCCCN2CCCC2=O)s1`, the inhibition is reported as -7.62%.
Work on `COc1ccc(/C=C/c2c(-c3cccc(C)c3)oc3ccc(-c4ccc5c(c4)OCO5)cc23)cc1` yielded an inhibition of -7.1%.
With `COc1ccc(Oc2c(Cl)cnn(-c3ccccc3)c2=O)cc1` the inhibition was 22%.
`O=C(COC(=O)c1ccc(F)c(S(=O)(=O)N2CCOCC2)c1)NCc1ccc2c(c1)OCO2` gave an inhibition of 8.38%.
`Cc1cc(C)cc(OCC(=O)OCC(=O)NC2CCCC2)c1` showed an inhibition of 7.95%.
Work on `COc1cc(OC)nc(S(C)(=O)=O)n1` yielded an inhibition of 2.64%.
With `COc1cccc(NC(=O)CN2CCN(c3nc(-c4cccc(OC)c4)cs3)CC2)c1` the inhibition was 2.49%.
With `CC(C)c1ccc(Cc2nnc(NCCCO)[nH]c2=O)cc1` the inhibition was 13.6%.
In the case of `COc1cc(C=NNC(=O)c2cccnc2)ccc1OC(=O)c1ccccc1F`, the inhibition is reported as -6.57%.
Compound `O=C(NCCc1ccccc1)C1CCN(S(=O)(=O)c2ccc(Br)s2)CC1` has an inhibition of -3.18%.
